From PubChem BioAssay
An excerpt weighted towards active compounds, which were near 28% of everything screened.
Mac1 fbg inh = CD11b/CD18-fibrinogen binding inhibition; inhibition, % at 10 µM; AID 1497; K562 CD11b/CD18 adhesion to fibrinogen, ATPlite luminescence; Mn2+ added to activate the integrin; P05107+P11215; 93,000 compounds, 0.54% hits;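 active = primary inhibition of 50% or more at 10 µM, then 40% or more on retest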
CYP2C9 inhib = blocks human cytochrome P450 2C9 | CYP2C9 Supersomes, luciferin-H conversion, luminescence | inhibition, % at 5 µM | 96,000 compounds, 20% hits | AID 777;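 active = blocking of liver enzyme CYP2C9 beyond about 50% at 5 µM, limit read from the data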
Target sequence (P11712 whole entry, looked up): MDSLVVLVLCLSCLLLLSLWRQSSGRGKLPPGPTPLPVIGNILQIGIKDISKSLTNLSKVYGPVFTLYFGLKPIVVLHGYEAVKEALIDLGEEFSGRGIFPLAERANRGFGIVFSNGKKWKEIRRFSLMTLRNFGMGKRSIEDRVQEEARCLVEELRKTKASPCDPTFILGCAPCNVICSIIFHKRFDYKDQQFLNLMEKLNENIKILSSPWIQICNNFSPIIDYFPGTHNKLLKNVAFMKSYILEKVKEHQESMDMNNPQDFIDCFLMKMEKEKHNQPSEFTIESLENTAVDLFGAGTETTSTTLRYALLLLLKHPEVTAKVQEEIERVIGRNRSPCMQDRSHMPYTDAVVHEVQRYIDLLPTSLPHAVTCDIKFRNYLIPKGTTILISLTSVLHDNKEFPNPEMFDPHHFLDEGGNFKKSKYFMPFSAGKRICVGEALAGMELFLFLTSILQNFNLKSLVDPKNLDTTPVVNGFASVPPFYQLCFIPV
CYP2C19 act = activators of human cytochrome P450 2C19; P33261; recombinant CYP2C19, luciferin-H EGE luminescence; hits give high values; 0 = fully inhibited enzyme, 1 = untreated enzyme; activation factor at 5 µM; 96,000 tested, under 10 active; AID 1025;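 active = activation factor of at least 2 at 5 µM in the primary screen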;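 note: 0 = wells with 2.5 mM tranylcypromine and 1 = vehicle-only wells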
CD11b adhes enh = enhancers of human CD11b/CD18 binding to fibrinogen; 93,000 compounds, 0.07% hits; P05107+P11215; K562 CD11b/CD18 adhesion to fibrinogen, ATPlite luminescence; activation, % at 10 µM;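 active = 10 µM primary screen giving 50% or more activity, confirmed by 40% or more on retest at that dose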
CYP2C9 activ = activators of human CYP2C9; P11712; recombinant CYP2C9, luciferin-H conversion, luminescence; hits give high values; factor 1 = untreated enzyme, 0 = blocked; activation factor at 5 µM; 96,000 compounds, 1.4% hits; AID 1024;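 active = activation factor of 2 or more for CYP2C9 at a 5 µM dose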;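 note: 0 = sulfaphenazole-blocked wells and 1 = vehicle-only wells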
CYP2C19 inh = human CYP2C19 inhibition | P33261 | CYP2C19 Supersomes, luciferin-H EGE luminescence, 30 min | inhibition, % at 5 µM | 96,000 compounds, 21% hits | AID 778;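 active = CYP2C19 inhibition above a set limit at 5 µM in the primary screen, cut at about 50% in these data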;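 note: plate controls were negative control wells for no effect and 2.5 mM tranylcypromine positive control for full effect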
Active calls of the source: *; x = no result shown.

SMILES	Mac1 fbg inh	CYP2C9 inhib	CYP2C19 act	CD11b adhes enh	CYP2C9 activ	CYP2C19 inh
CCOC(=O)CSc1cc(C(F)(F)F)nc(-c2ccccn2)n1	x	0	1.1	x	1	-9
Cc1c(NC(=O)c2ccc(Br)o2)c(=O)n(-c2ccccc2)n1C	1	5	0.9	-2	1	7
COc1ccc2nc(Nc3sc4c(c3C(N)=O)CCCC4)sc2c1	24	x	x	54	x	x
CCCCC(=O)Nc1cccc2c1C(=O)N(c1ccccc1)C2=O	4	67*	0.5	0	0.3	51*
COc1ccccc1N1CCN(C(=O)c2cc(-c3ccc(C)cc3)on2)CC1	17	41	0.8	7	0.6	19
CC(Sc1nnc(Cc2cccs2)n1C1CCCCC1)C(=O)NCc1ccco1 (configuration not stated)	-12	75*	0.6	-3	0.3	43
Clc1ccc(CON/C=N/c2ncnc3sccc23)c(Cl)c1	80	22	0.8	-7	0.8	15
Fc1ccc(N2CCN(C(c3cccs3)c3nnnn3C3CCCC3)CC2)cc1 (configuration not stated)	1	98*	0	-2	0	96*
COC(=O)c1ccc(NC(=O)COC(=O)c2cccc3c(=O)c(C)c(-c4ccccc4)oc23)cc1	-12	x	x	6	x	x
O=C(c1cccc([N+](=O)[O-])c1)n1nc(-c2ccccc2)nc1NCc1ccccc1	1	x	x	1	x	x
O=C(CCCc1ccccc1)NCc1cccnc1	-17	38	0.1	1	0.6	91*
CC1CCc2c(nc3ncnn3c2N2CCN(c3ccccc3F)CC2)C1 (configuration not stated)	-4	66*	0.6	-3	0.3	38
Cc1ccccc1NC(=O)CN(C)S(=O)(=O)c1cccc2cccnc12	-12	88*	0.3	4	0.1	72*
COc1ccccc1NS(=O)(=O)c1cccc(C(=O)NN)c1	-14	-19	0	3	1.2	97*
Cc1ccc(CSc2nnc(-c3ccc(NS(=O)(=O)c4ccccc4)cc3)o2)cc1	72	x	x	-6	x	x
O=C(Nc1ccc(Cl)cc1)N(C1=NCCC1)c1ccc(OC(F)F)cc1	-1	61*	0.7	3	0.4	26
CC(=O)c1ccc(N2CCN(C(=O)c3ccc(NC(=O)C4CCCO4)cc3)CC2)cc1 (configuration not stated)	-7	16	0.8	2	0.8	19
COc1cc(CCC(=O)OCc2nnc(-c3ccccc3)o2)cc(OC)c1OC	-10	82*	0.4	-2	0.2	64*
O=C(CCCNC(=O)/C(=C\c1ccc(F)cc1)NC(=O)c1ccccc1)OCc1ccccc1	x	46	0.4	x	0.5	63*
Cc1cc(C)cc(OCc2nnc(SCC(=O)N3CCN(c4ccccc4)CC3)o2)c1	-12	21	0.6	13	0.8	39
COc1ccccc1NS(=O)(=O)c1cccc(NC(=O)NC2CCCCC2)c1	-14	x	x	8	x	x
COc1ccccc1NC(=S)NC(=O)CC(C)C	x	35	0.8	x	0.7	24
Cc1ccc(S(=O)(=O)N2CCCN(S(=O)(=O)c3ccc4c(c3)OCCO4)CC2)cc1	8	-171	0.7	1	2.7*	27
CN(Cc1nc2ccccc2n1C)S(=O)(=O)c1ccc(F)cc1	-7	-167	0.2	-3	2.7*	84*
COc1ccc(Cc2c(O)nc[nH]c2=O)cc1	-8	5	1	2	0.9	-1
CCCc1nc(N)sc1C(=O)OCC	15	21	0.5	6	0.8	55*
CCn1c(CSc2nnc(-c3ccc4c(c3)OCO4)o2)nc2cc(S(=O)(=O)N(C)C)ccc21	8	81*	0.2	-2	0.2	83*
CC1CCCN(C(=O)CSCC(=O)N=c2sc3ccccc3n2C)C1 (configuration not stated)	-2	21	0	-5	0.8	99*
